# High-throughput results deposited in PubChem BioAssay by National Center for Advancing Translational Sciences (NCATS).
# TDP1 cell CPT: qHTS for Inhibitors of human tyrosyl-DNA phosphodiesterase 1 (TDP1): qHTS in cells in presence of CPT; chicken DT40 Tdp1-/-;hTDP1 cells + 20 nM CPT, ATP luminescence, 48 h; Potency, µM (top dose mostly 46.2 µM), without a hit: at the top dose activity change, negative = growth inhibition, actives largely listed as inhibitors; 420,000 compounds, 12% hits; note: potency is the fitted concentration of half-maximal effect; nearly all actives have a fitted effect of over 55% in size
#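 Cell growth measured by CellTiter-Glo luminescence after a minimum 48 h, 37 C compound exposure with 20 nM CPT in Tdp1-knockout DT40 cells stably expressing hTDP1, seeded 400/well; qHTS titration format.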
# DT40 TDP1 no CPT: qHTS for Inhibitors of human tyrosyl-DNA phosphodiesterase 1 (TDP1): qHTS in cells in absence of CPT | AID 686978, 2013 | 420,000 compounds, 15% hits | Potency, µM (top dose mostly 46.2 µM), for the others: top-dose activity change, negative = growth inhibition, actives largely listed as inhibitors | DT40 Tdp1-/- hTDP1 cells, no CPT, ATP luminescence, 48 h; note: potency is the fitted concentration of half-maximal effect; nearly all actives have a fitted effect of over 55% in size
#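 Stably hTDP1-transfected Tdp1-null chicken DT40 cells were treated with library compounds minus camptothecin and grown for at least 48 hr at 37 °C, after which cellular ATP was quantified by luminescence.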
# IL-1B inflam inh: qHTS for Inhibitors of Inflammasome Signaling: IL-1-beta AlphaLISA Primary Screen; THP-1 LPS/ATP IL-1B secretion, AlphaLISA, 16 h; stronger effect = lower value; activity change, % at 57.5 µM; 360,000 compounds, 4.7% hits; AID 743279, 2014; in the data active = activity change below about -50%; inconclusive = mostly about -30% to -49%
#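 Secreted IL-1B measured by AlphaLISA bead assay after 16 h compound exposure of THP-1 cells; compounds (final up to 57.5 uM) added 1 h before LPS (250 ng/mL) and ATP (1.25 mM) stimulation; lower signal means less secretion.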
# HT1080-NT tox: qHTS for induction of synthetic lethality in tumor cells producing 2HG: qHTS for the HT-1080-NT fibrosarcoma cell line | 360,000 compounds, 1.6% hits | HT-1080-NT fibrosarcoma viability, CellTiter-Glo ATP luminescence, 48 h | Potency, µM (highest dose often 46.1 µM), for the others: at the highest dose activity, negative = less viability, hits mostly cytotoxic;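 note: NT is the 2HG producing partner of a matched IDH1 knockdown line; potency is the fitted concentration of half-maximal effect; 0% = DMSO-treated cells and -100% = media-only wells without cells; nearly all actives have a fitted effect of over 55% in size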
#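 A 48-hour cytotoxicity screen used HT-1080-NT cells plated 2 hours before compound delivery. ATP-based CellTiter-Glo luminescence measured viability, normalized to DMSO and no-cell controls.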
# HT1080 IDH1KD tx: qHTS for induction of synthetic lethality in tumor cells producing 2HG: qHTS for the HT-1080-IDH1KD cell line; HT-1080 IDH1 knockdown viability, ATP luminescence, 48 h; Potency, µM (series often up to 46.1 µM), inactives show at the top dose activity, negative = toxicity, actives largely listed as cytotoxic; 360,000 compounds, 2% hits; AID 686971, 2013;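 note: potency is the fitted concentration of half-maximal effect; 0% = DMSO wells and -100% = cell-free medium wells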
#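 In this qHTS, HT-1080 cells depleted of IDH1 are exposed for 48 h at 37 °C to compound titrations. Toxicity is scored from CellTiter-Glo luminescence, with DMSO as full viability and medium alone as none.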
# Numbers without * were called inactive; u = inconclusive; x = not tested or not shown; ! = not active in a repeat; [ ] = dose if it differs, or a comment. A selection: hits, their analogues and other compounds. The true share with any hit is near 19%. Unless noted, calls come from the whole dose curve; as a rule, active = well fitted curve in the direction sought with a large enough effect; inconclusive = small, poorly fitted or top-dose-only effect, or another doubt; inactive = no such curve, though single readings can be large; an effect the other way counts as inactive or inconclusive. Unless noted, % is set by controls: 0 for no effect and ±100 for the full control effect.
SMILES,TDP1 cell CPT,DT40 TDP1 no CPT,IL-1B inflam inh,HT1080-NT tox,HT1080 IDH1KD tx
CCOC(=O)c1ccc(NC(=O)COc2cc3oc(=O)c(CC(C)O)c(C)c3cc2Cl)cc1 (stereo not drawn),-24.7%,25.9%,-19.5,21.6%,5.7%
COc1cc(/C=N/NC(=O)c2cccc(N3CCCC3=O)c2)ccc1O,-9.8%,-9.2%,-12.3,22.4%,18.5%
Cc1ccc(C)c(Cn2c(SCC(=O)N(C)Cc3ccccc3)nc3ccccc32)c1,25.9µM*,25.9µM*,x,x,x
O=c1cc(-c2ccccc2)[nH]c2cc(Cl)ccc12,0.461µM*,0.731µM*,42.8,0.517µM*,0.581µM*
CSc1cccc(NS(=O)(=O)c2cn(C)c(C)n2)c1,-17.4%,u,x,x,x
CCOC(=O)Cn1c2c(c(=N)c3c1CCC3)CCC2,-7.7%,-7.4%,14.4,-4.1%,-23.3%
COc1ccc(/C=C/C(=O)NCc2cccnc2)cc1,-1.3%,-12.0%,20.8,20.5%,7.2%
CCOC(=O)N1CCC(N(C(=O)Nc2ccc(CC)cc2)C(C)CC)CC1 (stereo not drawn),u,23.1µM*,-8.0,-5.5%,-1.5%
CCOc1ccc(-c2cc(-c3nc(-c4ccc(OC)c(OC)c4)no3)[nH]n2)cc1,16.4µM*,6.51µM*,x,x,x
CCN(CC)C1=NS(=O)(=O)c2cc([N+](=O)[O-])ccc21,18.4µM*,23.1µM*,4.9,29.9%,7.5%
CC(=O)Nc1cccc(OCc2ccc(S(=O)(=O)Cc3ccccc3)cc2)c1,u,20.6µM*,16.4,-1.3%,-6.7%
CCOC(=O)C(Cc1ccccc1)NC(=O)CCc1c(C)nc2nc(C)nn2c1C (stereo not drawn),u,23.1µM*!,u,8.9%,12.1%
CCOc1ccccc1CN1CCC(n2nccc2NC(=O)CCCc2ccccc2)CC1,u,18.4µM*,u,-2.9%,-26.0%
Cn1ncc(S(=O)(=O)Cc2ccccc2)c(Cl)c1=O,1.46µM*,3.26µM*,x,6.6%,-12.9%
CCOc1ccc(N2CC(=O)N/C2=N\c2nc(C)cc(C)n2)cc1,-12.0%,-28.8%,-4.5,25.2%,9.0%
Cc1cc(C)cc(CC(=O)N2CCC2(C)C(=O)NS(=O)(=O)c2cccc(F)c2)c1 (stereo not drawn),-6.7%,-13.4%,6.0,16.4%,1.3%
COc1cc(SC)ccc1C(=O)N(Cc1ccccc1)c1ccccn1,-4.1%,u,-18.7,4.0%,11.6%
COC(=O)c1ccc(/C=C/c2c(-c3ccc(OC)cc3)oc3ccc(N4CCOCC4)cc23)cc1,u,23.1µM*,-6.4,1.2%,10.2%
O=c1cc(CSc2ccc(Cl)cc2)nc(-c2ccccn2)[nH]1,4.11µM*,4.11µM*,-8.5,-16.7%,-29.2%
COc1ccc(-n2c(C)c([N+](=O)[O-])c3ccc(O)c(CN4CCCCC4)c32)cc1,16.4µM*,u,-68.2*,-8.8%,-2.3%
CCOC(=O)C1(CC2CCCCO2)CCN(Cc2ccc(OC)cc2F)CC1 (stereo not drawn),u,20.6µM*,22.8,u,-0.5%
COC(=O)C1=C(C)Nc2nnnn2C1c1cccnc1 (stereo not drawn),-4.0%,-27.7%,12.5,-1.3%,0.2%
CC(C)(CO)NC(=O)Nc1ccc(Cl)c(Cl)c1,21.4%,-15.3%,-2.2,1.9%,0.0%
COc1ccccc1N1CCN(CC(=O)Nc2ccc(S(=O)(=O)N3CCCCCC3)cc2)CC1,u,u,-7.1,-20.8%,-21.0%
COc1ccc(C)cc1Nc1nc(-c2ccccc2O)nc2ccccc12,-13.8%,-8.3%,10.4,-0.3%,-3.8%
SMILES,TDP1 cell CPT,DT40 TDP1 no CPT,IL-1B inflam inh,HT1080-NT tox,HT1080 IDH1KD tx
Cc1c(C)c2ccc(O)c(CN3CCN(C)CC3)c2oc1=O,4.9%,0.8%,-28.0,26.7%,28.3%
Cc1ccccc1Cc1nc2cccnc2n1C1CCN(C(=O)CC2NC(=O)c3ccccc32)CC1 (stereo not drawn),-5.2%[9.04 µM],u,x,x,x
COc1cc(/C=N/NC(=O)c2cncc(Br)c2)cc([N+](=O)[O-])c1O,u,u,55.8,16.4µM*,-4.0%
CCC(C)Sc1ccc([C@@H]2[C@@H]3C(=O)N(CC)C(=O)[C@@H]3[C@]3(C(=O)OC)CCCCN23)cc1OC (stereo partly drawn),u,u,-12.5,1.2%,-9.3%
CC1CC[C@@]2(OC1)OC1CC3C4CC[C@H]5CC(O)CC[C@@]5(C)C4CC[C@]3(C)C1C2C (stereo partly drawn),-10.1%,-3.2%,x,x,x
CN(C)c1ccc(/C=C/C=C2/SC(=S)N(c3ccccc3)C2=O)cc1,18.4µM*,8.2µM*,u,1.5%,-19.6%
Cc1cn(C)c(CC(=O)N2CCN(c3cccc(C(F)(F)F)c3)CC2)c1C(=O)O,13µM*,u,x,x,x
O=C(OC1CCCCC1=O)c1ccc(F)c(S(=O)(=O)N2CCOCC2)c1 (stereo not drawn),2.2%,1.8%,0.9,11.9%,10.1%
c1ccc2c(C[C@@H]3CNCCN3CCCCC3CCCCC3)cccc2c1,u,u,-15.7,4.0%,3.0%
CCOC(=O)C1=CCC(c2ccccc2)N(S(=O)(=O)c2ccc(C)cc2)[C@H]1CC (stereo partly drawn),20.6µM*,16.4µM*,9.8,-25.0%,-29.7%
CN(C)c1ccc(CNn2cnnc2SCC(=O)NC(C)(C)C)cc1,5.7%,-6.8%,-1.2,1.7%,-0.3%
COc1ccc(C(=O)Nc2ccccc2C(=O)N/N=C/c2ccncc2)cc1OC,16.4µM*,16.4µM*,-20.4,25.9µM*,25.9µM*
CCOc1cc(-c2ccc(OC(=O)c3ccccc3F)cc2)cc(=O)c2c(C)oc(C)c12,13µM*,13µM*,x,x,x
COc1ccc2ccc3c(c2c1)N=CC1(O3)N(C)c2ccccc2C1(C)C (stereo not drawn),u,23.1µM*,-1.8,7.94µM*,6.31µM*
CN(C)c1ccc(C2/C(=C(/O)c3ccc(Br)cc3)C(=O)C(=O)N2C)cc1 (stereo not drawn),-4.4%,-14.2%,-10.6,-6.1%,0.0%
CC[C@H](C)[C@H](NC(=O)OCc1ccccc1)C(=O)OCC(=O)N1CCN(c2ccc(F)cc2)CC1,u,u,-6.7,-15.2%,-7.4%
CC(C)CC1C(=O)N(Cc2cn(Cc3ccco3)nn2)CCS(=O)(=O)N1Cc1ccc(-c2cccc(N(C)C)c2)cc1 (stereo not drawn),u,13µM*,-0.2,-3.3%,-12.3%
COc1ccc(-c2ccc(C(=O)NCC3Cc4cccc(-c5nc(C)cnc5C)c4O3)o2)cc1 (stereo not drawn),-1.5%[9.04 µM],u,x,x,x
CC1CN(CCC(=O)NC(c2cccnc2)C(F)(F)F)Cc2cc(Cl)ccc2O1 (stereo not drawn),-12.8%[9.04 µM],u,x,x,x
N#Cc1ccc(C(=O)Nc2nnc(-c3cccs3)o2)cc1,5.17µM*,7.31µM*,34.1,-20.3%,-27.6%
CCCCn1cc(S(=O)(=O)c2ccccc2)c(=O)c2cc(F)c(N3CCN(CCC)CC3)cc21,u,20.6µM*,x,x,x
